Screening results: PubChem BioAssay, several laboratories
MEP2 TOR yeast = modulators of MEP2-GFP levels in yeast, primary screen, S. cerevisiae, multiplex flow cytometry, MLPCN library. 330,000 compounds, 0.51% hits. S. cerevisiae MEP2-GFP strain, 3 h; 100% = DMSO control level. AID 2016, 2009. GFP response vs DMSO, % at 10 µM;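 active = GFP response versus DMSO above a set limit, roughly screen mean plus 3 SD, cut at about 180% in these data; inconclusive = fewer than 70 cells counted for a yeast strain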;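 note: median GFP fluorescence of the barcode-gated MEP2-GFP cells per well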
CIT2-GFP yeast = modulators of CIT2-GFP expression in yeast, primary screen, S. cerevisiae, GFP fusion, multiplex flow cytometry, MLPCN library; S. cerevisiae CIT2-GFP strain, 3 h; 100 means same as DMSO wells; GFP response vs DMSO, % at 10 µM; 320,000 compounds, 0.065% hits; AID 2029, 2009;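 active = GFP response relative to DMSO above a set limit, near the screen mean plus 3 SD, cut at about 150% in these data; inconclusive = Fewer than 70 cells measured for a yeast strain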;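 note: ratio of well median GFP fluorescence to mean of DMSO wells on the plate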
LAP4 TOR yeast = modulators of LAP4-GFP expression in yeast, primary screen, S. cerevisiae, multiplex flow cytometry, MLPCN library. 3 h; median GFP as percent of DMSO wells. AID 2023, 2009. 320,000 compounds, 0.34% hits. GFP response vs DMSO, % at 10 µM;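 active = GFP response vs DMSO above a set limit, about the screen mean plus 3 SD, cut at about 150% in these data; inconclusive = under 70 cell events counted for the yeast strain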
AGP1 TOR yeast = modulators of AGP1-GFP expression in yeast TOR pathway, primary screen, cell-based, multiplex flow cytometry, S. cerevisiae, MLPCN library; 3 h; GFP as percent of DMSO wells; GFP response vs DMSO, % at 10 µM; 320,000 compounds, 0.02% hits;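 active = GFP response relative to DMSO above a set limit, near screen average plus 3 SD, cut at about 150% in these data; inconclusive = fewer than 70 cells counted for the yeast strain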;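 note: median GFP channel fluorescence of the gated AGP1 strain per well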
JMJD2C inh = inhibitors of GASC-1 histone demethylase, primary screen, biochemical, fluorescence, DELFIA europium. Lysine-specific demethylase 4C (Homo sapiens), Q9H3R0. GST-JMJD2C(1-420) H3K9me3 demethylation. inhibition, % at 2.35 µM. 330,000 compounds, 0.069% hits. AID 2099, 2009;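 active = more than half of a compound's replicate wells show inhibition beyond 50%, single wells judged on their own value; inconclusive = some, but no more than half, of replicates pass 50% inhibition; inactive = no replicate passes 50% inhibition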;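 note: signal counts dimethyl H3K9 product captured on neutravidin plate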
Target sequence (Q9H3R0 1-420 limits assumed): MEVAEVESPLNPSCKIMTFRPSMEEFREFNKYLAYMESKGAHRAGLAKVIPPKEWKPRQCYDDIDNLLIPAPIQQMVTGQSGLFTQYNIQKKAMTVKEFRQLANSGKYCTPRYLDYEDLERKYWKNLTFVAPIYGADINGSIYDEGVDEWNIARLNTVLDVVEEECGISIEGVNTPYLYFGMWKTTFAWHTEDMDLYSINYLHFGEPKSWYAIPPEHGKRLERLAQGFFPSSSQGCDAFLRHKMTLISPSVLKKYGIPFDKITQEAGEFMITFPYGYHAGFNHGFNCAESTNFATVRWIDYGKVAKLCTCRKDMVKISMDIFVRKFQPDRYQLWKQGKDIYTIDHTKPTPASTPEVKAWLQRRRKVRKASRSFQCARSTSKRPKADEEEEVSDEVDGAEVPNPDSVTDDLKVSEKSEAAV
RPL19A-GFP yeast = RPL19A-GFP expression modulators in yeast, primary screen, cell-based, S. cerevisiae, multiplex flow cytometry, MLPCN; 330,000 compounds, 0.3% hits; S. cerevisiae RPL19A-GFP strain, 3 h; active compounds read low; percent response vs DMSO, % at 10 µM;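 active = percent response vs DMSO below 50%; inconclusive = fewer than 70 events counted for the yeast strain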;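 note: median channel GFP fluorescence of the barcoded RPL19A-GFP strain; lower means less RPL19A-GFP as with rapamycin TOR inhibition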
Of the large screens only hits and unclear results are named; the others gave an inactive call; ! = repeats disagree; [ ] = another dose, or the depositor's remark. The list is not random: actives were taken first. Their share in the collection is about 0.97%.

CCN(CC)c1ccc(C=C2C(=O)NC(=S)NC2=O)cc1	LAP4 TOR yeast 212
NC(N)=Nc1ccc2[nH]c3c(c2c1)C[C@@]1(O)[C@H]2Cc4ccc(O)c5c4[C@@]1(CCN2CC1CC1)C3O5 (some centres undefined)	none (no result: JMJD2C inh)
COC(=O)C1=C(c2ccc(Cl)c(C(F)(F)F)c2)C[C@@H]2CC[C@H]1N2C(=O)NC1CCCCC1	none
BrCC(Br)(Br)Br	none
O=C1/C(=C\c2ccncc2)N2CCC1CC2	none
N=Cc1c(O)n(-c2ccccc2)c(=O)n(-c2ccccc2)c1=O	MEP2 TOR yeast 216[may fluoresce violet], CIT2-GFP yeast inconclusive
O=C(OC1CC2CCC(N2)C1C(=O)O)c1ccccc1 (centres undefined)	none (no result: JMJD2C inh)
CC12CC[C@H]3[C@@H](CCC4(O)C[C@H](O)CCC34/C=N/NC(=O)c3ccccc3[N+](=O)[O-])C1(O)CCC2C1=CC(=O)OC1 (some centres undefined)	none (no result: LAP4 TOR yeast)
Cc1nc2c(=O)n(C)c(=O)nc-2n(C)n1	JMJD2C inh 92
COc1ccc(-n2c(/C=C/c3cccc(F)c3)nc3ccccc3c2=O)c(OC)c1	none
Cc1c(CC(=O)N2C[C@H]3C[C@@H](C2)c2cccc(=O)n2C3)c(=O)oc2c(C)c(O)ccc12	none
Cc1ccccc1CCNCc1cc2cccc(C)c2[nH]c1=O	none
COc1cc(Br)cc(CN2CCN(C)CC2)c1O	JMJD2C inh 59
CN1C(=O)C(=Cc2ccc(Sc3ccccc3)o2)C(=O)N(C)C1=S	LAP4 TOR yeast 176
COC(=O)C1=C(c2cccc(OCc3ccccc3)c2)C[C@@H]2CC[C@H]1N2C(=O)NCCc1ccc(F)cc1	none (no result: JMJD2C inh)
Cc1c(CC(=O)N2C[C@H]3C[C@@H](C2)c2cccc(=O)n2C3)c(=O)oc2cc(O)c(Cl)cc12	MEP2 TOR yeast 185[may fluoresce violet], CIT2-GFP yeast inconclusive, RPL19A-GFP yeast 16[may fluoresce violet]
COCCO[C@H]1CC[C@@]2(C)C(=CCC3C2CC[C@@]2(C)C3CC[C@]2(C)O)C1 (some centres undefined)	none
O=C1NC(=O)C(=Cc2ccc(Sc3ccccc3)o2)C(=O)N1	LAP4 TOR yeast 164
CC(C)CCNC(=O)CN1C(=O)CN=C(c2ccccc2)c2ccccc21	none
NC(N)=N/N=C/c1ccc(N(c2ccccc2)c2ccccc2)cc1	MEP2 TOR yeast 209[may fluoresce violet], CIT2-GFP yeast inconclusive, AGP1 TOR yeast inconclusive
CC1(O)CCN2C(=O)CCc3cccc1c32 (centres undefined)	none
Cc1ccc2nc3c(cc2c1)CC1(C(=O)N(C)C(=O)N(C)C1=O)C1CCCCN31 (centres undefined)	JMJD2C inh 56
CN1C(=O)NC(=O)/C(=C\C=C\c2ccccc2[N+](=O)[O-])C1=O	LAP4 TOR yeast 193
O=C1/C(=C\c2ccc(Cl)c(Cl)c2)N2CCC1CC2	LAP4 TOR yeast 187
CNC(=O)Nc1ccc(C(=O)N/N=C\C23CC[C@@H](O)CC2(O)CC[C@@H]2[C@@H]3CCC3(C)C(C4=CC(=O)OC4)CCC23O)cc1 (some centres undefined)	MEP2 TOR yeast 200[may fluoresce violet], CIT2-GFP yeast inconclusive, RPL19A-GFP yeast 45[may fluoresce violet]
CCn1nc(-c2ccccc2)nc2c(=O)n(C)c(=O)nc1-2	LAP4 TOR yeast 229
CC(=O)N1CCN(c2ccc([N+](=O)[O-])cc2C=C2C(=O)NC(=O)NC2=O)CC1	JMJD2C inh inconclusive
O=C(C1CCN(S(=O)(=O)c2ccccc2)CC1)N1CCC2(CC1)OCCO2	MEP2 TOR yeast 333[may fluoresce violet], CIT2-GFP yeast inconclusive
O=C(c1cc(=O)[nH]c2ccc(Br)cc12)N1CCC2(CC1)OCCO2	MEP2 TOR yeast 212[may fluoresce violet], CIT2-GFP yeast inconclusive
CC[C@@H]1C(=O)OC[C@@H]1Cc1cncn1C	MEP2 TOR yeast 404![may fluoresce violet], CIT2-GFP yeast inconclusive, AGP1 TOR yeast inconclusive, RPL19A-GFP yeast 43![may fluoresce violet]
CN1C(=O)C(Cc2ccsc2)C(=O)N(C)C1=O	JMJD2C inh 74
CCCCCCC(C)(C)c1ccc([C@@H]2C[C@H](O)CC[C@H]2CCCO)c(O)c1	none
CN1C(=O)/C(=C/C=C/c2ccco2)C(=O)NC1=S	none
C=CCN1CC[C@]23c4c5ccc(O)c4OC2C(O)C=CC3[C@H]1C5 (some centres undefined)	none (no result: JMJD2C inh)
CN1C(=O)C(=Cc2ccc(Sc3ccccc3)o2)C(=O)N(C)C1=O	none
Cc1ccc2nc3c(cc2c1)CC1(C(=O)N(C)C(=O)N(C)C1=O)C1COCCN31 (centres undefined)	none
CCOC(=O)N1CCC(NC(=O)CCc2nc(C3=CCN(C)CC3)no2)CC1	JMJD2C inh 53
COC(=O)C1=C(c2ccc(OC(F)(F)F)cc2)C[C@@H]2CC[C@H]1N2C(=O)NC(C)C	none
CCN(C(=O)COC(=O)c1cn(C)c2ccccc12)c1ccc(F)cc1	none
Cc1ccc(-n2c(O)c(C=N)c(=O)n(-c3ccc(C)cc3)c2=O)cc1	none
CCN1CCN(c2ccc([N+](=O)[O-])cc2C=C2C(=O)NC(=O)NC2=O)CC1	JMJD2C inh 57
Cc1ccc(-n2c(C)cc(/C=C3/C(=O)NC(=O)N(C)C3=O)c2C)cc1	MEP2 TOR yeast 281[may fluoresce violet], CIT2-GFP yeast inconclusive, RPL19A-GFP yeast 29[may fluoresce violet]
CC[C@@H]1C(=O)OC[C@@H]1Cc1cncn1C	none
CCCC[C@@H](C)C[C@@H](C)C(=O)N(C)[C@@H](CC(C)C)C(=O)N[C@H](C(=O)N(C)[C@H](C(=O)N1C[C@@H](O)C[C@H]1C(=O)N1C(=O)C=C[C@@H]1C)C(C)C)C(C)OC(C)=O (some centres undefined)	none (no result: JMJD2C inh)
O=C1CC[C@@]2(O)[C@H]3Cc4ccc(O)c5c4[C@@]2(CCN3CC2CC2)[C@H]1O5	LAP4 TOR yeast 155
COC(=O)C1=C(c2cccc(OCc3ccccc3)c2)C[C@@H]2CC[C@H]1N2C(=O)NCc1ccccc1OC	none
O=c1[nH]c(=S)n(-c2ccccc2)c(O)c1/C=N/N1CCOCC1	CIT2-GFP yeast 151
O=C1NC(=O)C(Sc2ccccc2[N+](=O)[O-])C(=O)N1	JMJD2C inh 69
Cc1cccc(N2C(=O)NC(=O)/C(=C/c3ccc([N+](=O)[O-])o3)C2=O)c1	JMJD2C inh 55
CCCCCn1c(=O)c(C(=O)NC(C)c2ccccc2)c(O)c2ccccc21 (centres undefined)	none
COCCNC(=O)CN1C(=O)C(C)N=C(c2ccccc2)c2cc(Cl)ccc21 (centres undefined)	MEP2 TOR yeast 196[may fluoresce violet], CIT2-GFP yeast inconclusive
